PubChem BioAssay (NCATS)
Inconclusive results are not listed. The source made the active and inactive calls. The call rests on the fitted dose curve; in most records, active means well fitted cell-killing curve with a large enough effect; inconclusive means small, poorly fitted or top-dose-only effect, or effect the other way; inactive means no such curve, though single readings can be large or run the other way.

Legend:
[1] = Quantitative High-Throughput drug screen in 47 multiple myeloma cell lines against the NCATS MIPE library collection: MM1R_ATCC cell viability assay (AID 1918981); further: nearly all actives have a fitted effect of over 35% in size; further: potency means the concentration at half of the fitted maximal effect
How it was run: (§1)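 ATP-based luminescence (CellTiter-Glo, 5 min RT incubation) quantified surviving cells following two days' treatment with MIPE 4.0 agents at 37 °C, 5% CO2.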

[2] = Quantitative High-Throughput drug screen in 47 multiple myeloma cell lines against the NCATS MIPE library collection: LP1_DSMZ cell viability assay (AID 1918982); further: nearly all actives have a fitted effect of over 35% in size; further: potency means the concentration at half of the fitted maximal effect
How it was run: as §1

[3] = Quantitative High-Throughput drug screen in 47 multiple myeloma cell lines against the NCATS MIPE library collection: KMS28PE_JCRB cell viability assay (AID 1918983); further: nearly all actives have a fitted effect of over 35% in size; further: potency means the concentration at half of the fitted maximal effect
How it was run: as §1

[4] = Quantitative High-Throughput drug screen in 47 multiple myeloma cell lines against the NCATS MIPE library collection: OPM1_PLB cell viability assay (AID 1918989); further: nearly all actives have a fitted effect of over 40% in size; further: potency means the concentration at half of the fitted maximal effect
How it was run: as §1

[5] = Quantitative High-Throughput drug screen in 47 multiple myeloma cell lines against the NCATS MIPE library collection: U266_ATCC cell viability assay (AID 1919864); further: nearly all actives have a fitted effect of over 35% in size; further: potency means the concentration at half of the fitted maximal effect;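 on viability (% of DMSO control): 0% = media-only wells without cells and 100% = DMSO-only wells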
How it was run: as §1

[6] = Quantitative High-Throughput drug screen in 47 multiple myeloma cell lines against the NCATS MIPE library collection: XG6_PLB cell viability assay (AID 1919865); further: nearly all actives have a fitted effect of over 40% in size; further: potency means the concentration at half of the fitted maximal effect
How it was run: as §1

[7] = Quantitative High-Throughput drug screen in 47 multiple myeloma cell lines against the NCATS MIPE library collection: XG1_PLB cell viability assay (AID 1919866); further: nearly all actives have a fitted effect of over 35% in size; further: potency means the concentration at half of the fitted maximal effect
How it was run: as §1

[8] = Quantitative High-Throughput drug screen in 47 multiple myeloma cell lines against the NCATS MIPE library collection: VP6_DJ cell viability assay (AID 1919867); further: nearly all actives have a fitted effect of over 40% in size; further: potency means the concentration at half of the fitted maximal effect
How it was run: as §1

[9] = Quantitative High-Throughput drug screen in 47 multiple myeloma cell lines against the NCATS MIPE library collection: PE2_PLB cell viability assay (AID 1919869); further: nearly all actives have a fitted effect of over 35% in size; further: potency means the concentration at half of the fitted maximal effect
How it was run: as §1

[10] = Quantitative High-Throughput drug screen in 47 multiple myeloma cell lines against the NCATS MIPE library collection: PCM6_Riken cell viability assay (AID 1919870); further: nearly all actives have a fitted effect of over 30% in size; further: potency means the concentration at half of the fitted maximal effect
How it was run: as §1

[11] = Quantitative High-Throughput drug screen in 47 multiple myeloma cell lines against the NCATS MIPE library collection: MM1S_ATCC cell viability assay (AID 1918980); further: nearly all actives have a fitted effect of over 45% in size; further: potency means the concentration at half of the fitted maximal effect
How it was run: as §1

[12] = Quantitative High-Throughput drug screen in 47 multiple myeloma cell lines against the NCATS MIPE library collection: KMS34_JCRB cell viability assay (AID 1918985); further: nearly all actives have a fitted effect of over 40% in size; further: potency means the concentration at half of the fitted maximal effect
How it was run: as §1

[13] = Quantitative High-Throughput drug screen in 47 multiple myeloma cell lines against the NCATS MIPE library collection: OCIMY5_PLB cell viability assay (AID 1918988); further: nearly all actives have a fitted effect of over 65% in size; further: potency means the concentration at half of the fitted maximal effect
How it was run: as §1

[14] = Quantitative High-Throughput drug screen in 47 multiple myeloma cell lines against the NCATS MIPE library collection: SKMM1_PLB cell viability assay (AID 1919863); details: SKMM1 myeloma viability, CellTiter-Glo ATP, 48 h; viability: stronger effect = lower value; further: nearly all actives have a fitted effect of over 35% in size; further: potency means the concentration at half of the fitted maximal effect
How it was run: as §1

[15] = Quantitative High-Throughput drug screen in 47 multiple myeloma cell lines against the NCATS MIPE library collection: UTMC2_PLB cell viability assay (AID 1919868); details: CellTiter-Glo ATP luminescence, 48 h; viability (% of DMSO control): at 45.8 µM (top of the series); further: nearly all actives have a fitted effect of over 55% in size; further: potency means the concentration at half of the fitted maximal effect;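 on viability (% of DMSO control): 100% = DMSO-only wells and 0% = media-only wells without cells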
How it was run: as §1

[16] = Quantitative High-Throughput drug screen in 47 multiple myeloma cell lines against the NCATS MIPE library collection: RPMI8226_ATCC cell viability assay (AID 1919871); further: nearly all actives have a fitted effect of over 30% in size; further: potency means the concentration at half of the fitted maximal effect
How it was run: as §1

[17] = Quantitative High-Throughput drug screen in 47 multiple myeloma cell lines against the NCATS MIPE library collection: OPM2_DSMZ cell viability assay (AID 1919872); further: nearly all actives have a fitted effect of over 30% in size; further: potency means the concentration at half of the fitted maximal effect
How it was run: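 Viability readout: CellTiter-Glo luminescence following 5 min room-temperature incubation with reagent. Prior exposure: 48 h, 37C, humidified 5% CO2, 500 cells per well.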

[18] = Quantitative High-Throughput drug screen in 47 multiple myeloma cell lines against the NCATS MIPE library collection: OCIMY1_PLB cell viability assay (AID 1918979)
How it was run: as §1

[19] = Quantitative High-Throughput drug screen in 47 multiple myeloma cell lines against the NCATS MIPE library collection: OCIMY7_PLB cell viability assay (AID 1918987); further: potency means the concentration at half of the fitted maximal effect; nearly all actives have a fitted effect of over 65% in size
How it was run: as §1

CC(C)(C)c1cc(C=C(C#N)C#N)cc(Br)c1O
active: Potency [1] 23.5 µM | Potency [2] 23.5 µM | Potency [3] 23.5 µM | Potency [4] 9.35 µM | Potency [5] 26.4 µM | Potency [6] 14.8 µM | Potency [7] 11.8 µM | Potency [8] 11.8 µM | Potency [9] 5.26 µM | Potency [10] 18.7 µM

COC[C@H]1OC(=O)c2coc3c2[C@@]1(C)C1=C(C3=O)[C@@H]2CC[C@H](O)[C@@]2(C)C[C@@H]1OC(C)=O
active: Potency [11] 2.35 µM | Potency [1] 0.332 µM | Potency [3] 1.32 µM | Potency [12] 2.09 µM | Potency [13] 10.5 µM | Potency [4] 0.332 µM | Potency [14] 7.43 µM | Potency [5] 16.6 µM | Potency [6] 4.18 µM | Potency [7] 2.09 µM | Potency [8] 1.87 µM | Potency [15] 0.296 µM | Potency [9] 0.743 µM | Potency [10] 3.72 µM | Potency [16] 2.96 µM | Potency [17] 1.87 µM

CC(=O)OCC1=C(C(=O)O)N2C(=O)[C@@H](N)[C@@H]2SC1
inactive: Potency [18] | Potency [3] | Potency [4] | viability [14] 121% | Potency [5] | Potency [6] | Potency [7] | Potency [8] | Potency [15] | Potency [9] | Potency [10] | Potency [17]

CC(=O)O[C@@]12CO[C@H]1C[C@H](O)[C@@]1(C)C(=O)[C@H](O)C3=C(C)[C@@H](O)C[C@@](O)([C@@H](OC(=O)c4ccccc4)[C@@H]21)C3(C)C
inactive: Potency [5]
active: Potency [11] 10.5 µM | Potency [1] 7.43 µM | Potency [3] 2.64 µM | Potency [12] 3.72 µM | Potency [19] 2.09 µM | Potency [13] 1.48 µM | Potency [4] 1.32 µM | Potency [14] 4.18 µM | Potency [6] 0.418 µM | Potency [7] 0.526 µM | Potency [8] 0.935 µM | Potency [10] 3.32 µM | Potency [16] 2.96 µM | Potency [17] 9.35 µM

O=C(Oc1ccc([N+](=O)[O-])cc1)N1CCN(Cc2cccc(Oc3ccccc3)c2)CC1
active: Potency [11] 11.8 µM | Potency [5] 14.8 µM | Potency [6] 23.5 µM | Potency [7] 20.9 µM
inactive: Potency [2] | Potency [3] | Potency [12] | Potency [13] | Potency [4] | viability [14] 117% | Potency [9] | Potency [16] | Potency [17]

CC=C(C)C(=O)N[C@@H](c1ccccc1)[C@@H](O)C(=O)O[C@H]1C[C@@]2(O)[C@@H](OC(=O)c3ccccc3)[C@@H]3[C@]4(OC(C)=O)CO[C@@H]4C[C@H](O)[C@@]3(C)C(=O)[C@H](OC(C)=O)C(=C1C)C2(C)C
inactive: Potency [11] | Potency [2] | Potency [3] | Potency [12] | Potency [13] | viability [14] 60.8% | Potency [6] | Potency [7] | Potency [8] | Potency [15] | Potency [9] | Potency [10] | Potency [16]

O=C(N[C@H]1CN2CCC1CC2)c1ccc(Cl)cc1
inactive: Potency [1] | Potency [2] | Potency [3] | Potency [12] | Potency [4] | Potency [16] | Potency [17]
active: Potency [11] 2.96 µM | Potency [5] 4.18 µM | Potency [6] 8.33 µM | Potency [7] 6.62 µM | Potency [8] 7.43 µM | Potency [10] 8.33 µM

Cc1c(C(=O)c2cccc3ccccc23)c2cccc3c2n1[C@H](CN1CCOCC1)CO3
inactive: Potency [7] | Potency [8] | Potency [10]
active: Potency [3] 26.4 µM | Potency [12] 23.5 µM | Potency [19] 13.2 µM | Potency [13] 23.5 µM | Potency [4] 23.5 µM | Potency [14] 23.5 µM | Potency [5] 18.7 µM | Potency [9] 23.5 µM | Potency [16] 23.5 µM | Potency [17] 23.5 µM
